Data on nine compounds can be found in PubChem BioAssay (NCI).

Holding throughout (assay): NCI-60 one-dose screen, 48 h (100 = growth as untreated, 0 = no growth, -100 = all killed)
One experiment relates to HCT-15 colon. Conditions: 10 µM unless noted.
For a further experiment, the system named is HT29 colon. The note with it: 10 µM unless noted.
Another experiment concerns SNB-75 CNS. Conditions: 10 µM unless noted.
For a further experiment, the system named is SNB-19 CNS. Conditions: 10 µM unless noted.
Another experiment has as its system U251 CNS. The note with it: 10 µM unless noted.
For the next experiment, the system named is PC-3 prostate. Conditions: 10 µM unless noted.
The subject of another experiment is SK-MEL-5 melanoma. Conditions: 10 µM unless noted.
The next experiment concerns LOX IMVI melanoma. The note with it: 10 µM.
A further experiment relates to SK-MEL-28 melanoma. The note with it: 10 µM unless noted.
Another experiment deals with SK-MEL-2 melanoma. The note with it: 10 µM unless noted.
In another experiment the test system is EKVX NSCLC. The note with it: 10 µM unless noted.
In a further experiment the test system is SN12C renal. The note with it: 10 µM unless noted.
For a further experiment, the system named is UO-31 renal. The note with it: 10 µM unless noted.
For the next experiment, the system named is TK-10 renal. The note with it: 10 µM unless noted.
The test system of another experiment is ACHN renal. Conditions: 10 µM unless noted.
The subject of another experiment is CAKI-1 renal. Conditions: 10 µM unless noted.
For another experiment, the system named is A498 renal. Conditions: 10 µM unless noted.
The next experiment has as its system CCRF-CEM leukemia. The note with it: 10 µM unless noted.
A further experiment relates to MOLT-4 leukemia. Conditions: 10 µM unless noted.

About 83,000 compounds went through this panel and 20% of them were active in at least one assay; those are over-represented in the sample as a whole.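 Testing used 96-well plates and a 48-hour single-concentration exposure. Example: -40 means 40% of the starting cells died.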 A number with no mark means an inactive call. Activity calls are given as the source filed them. The calls were made as follows: active = growth percent below 10; inactive = the rest.

Turning to `CN(CCCN(C)CCC1CCCCC1)CCC1CCCCC1`, the growth is 8.41% (active) in the experiment on HCT-15 colon; 3.68% (active) in the experiment with HT29 colon; -0.933% (active) in the experiment with SNB-75 CNS; 77.3% in the experiment on SNB-19 CNS; 11.1% in the experiment on U251 CNS; 43.2% in the experiment with PC-3 prostate. In addition, the growth in the experiment on SK-MEL-5 melanoma was -100% (active); in the experiment on LOX IMVI melanoma it was -4.45% (active); in the experiment on SK-MEL-28 melanoma, -84.9% (active); with SK-MEL-2 melanoma it was 74.8%; with EKVX NSCLC, 61.4%; in the experiment with SN12C renal it was 53.1%. The growth was 49.8% with UO-31 renal; 76.1% in the experiment on TK-10 renal; 35.4% with ACHN renal; 46.9% with CAKI-1 renal; 84.7% in the experiment on A498 renal; 20.9% in the experiment on CCRF-CEM leukemia. In addition, the growth in the experiment with MOLT-4 leukemia was 20.5%.

Consider `CC(C)NC(=O)OCc1c(COC(=O)NC(C)C)c(-c2ccc(Cl)cc2)n2c1CCC2`, for which the growth is 58.4% in the experiment on HCT-15 colon; 56% in the experiment on HT29 colon; 34.1% with SNB-75 CNS; 57.9% in the experiment with SNB-19 CNS; 49% with U251 CNS; 68.2% in the experiment on PC-3 prostate. Further, the growth in the experiment with SK-MEL-5 melanoma is 68.1%; in the experiment on LOX IMVI melanoma, 30.5%; in the experiment with SK-MEL-28 melanoma, 84.7%; in the experiment with SK-MEL-2 melanoma it was 94.4%; in the experiment on EKVX NSCLC, 76.6%; in the experiment on SN12C renal, 38.2%. In addition, the growth in the experiment with UO-31 renal is 50.6%; in the experiment on TK-10 renal it was 57.6%; in the experiment with ACHN renal, 11.1%; in the experiment on CAKI-1 renal it was 6.56% (active); with A498 renal, 44.5%; in the experiment with CCRF-CEM leukemia, 51.5%. Further, in the experiment with MOLT-4 leukemia, the growth is 21.9%.

For the compound `CC(C)N(C(=O)c1ccccc1)C(C)C`, the growth with HCT-15 colon is 104%; with HT29 colon, 107%; in the experiment on SNB-75 CNS, 100%; in the experiment on SNB-19 CNS, 113%; with U251 CNS, 95.9%; with PC-3 prostate it was 98.9%. In addition, the growth with SK-MEL-5 melanoma was 97.7%; in the experiment with LOX IMVI melanoma, 104%; with SK-MEL-28 melanoma it was 105%; in the experiment on SK-MEL-2 melanoma, 114%; in the experiment with EKVX NSCLC it was 104%; in the experiment with SN12C renal, 107%. Besides, the growth is 104% in the experiment on UO-31 renal; 98.2% with TK-10 renal; 108% in the experiment with ACHN renal; 98.5% with CAKI-1 renal; 86.6% in the experiment with A498 renal; 111% in the experiment with MOLT-4 leukemia.

Consider `CCOC(=O)N[C@H]1CCc2cc(OC)c(OC)c(OC)c2-c2ccc(SC)c(=O)cc21`, for which the growth with HCT-15 colon was 7.82% (active); with HT29 colon, 7.57% (active); in the experiment with SNB-75 CNS it was 44.3%; with SNB-19 CNS, 30.8%; with U251 CNS it was 17.1%; in the experiment on PC-3 prostate, 27.7%. The growth is -51.3% (active) in the experiment on SK-MEL-5 melanoma; 22.4% in the experiment with LOX IMVI melanoma; 60.1% with SK-MEL-28 melanoma; 32.2% in the experiment on SK-MEL-2 melanoma; 31.6% in the experiment with EKVX NSCLC; 26.8% in the experiment on SN12C renal. Also, the growth in the experiment with UO-31 renal is 47%; in the experiment on TK-10 renal, 43.7%; in the experiment on ACHN renal, 28.3%; in the experiment with CAKI-1 renal it was 19.7%; with CCRF-CEM leukemia, 21.9%; in the experiment with MOLT-4 leukemia, 9.15% (active).

Regarding `C=CCS(C)(=O)=O`, the growth in the experiment with HCT-15 colon is 102%; in the experiment on HT29 colon, 97.1%; in the experiment on SNB-75 CNS it was 94.1%; in the experiment with SNB-19 CNS, 101%; with U251 CNS, 90.4%; in the experiment with PC-3 prostate it was 101%. Also, the growth in the experiment on SK-MEL-5 melanoma was 104%; in the experiment with LOX IMVI melanoma, 103%; with SK-MEL-28 melanoma, 106%; with SK-MEL-2 melanoma it was 100%; in the experiment with EKVX NSCLC it was 91.3%; with SN12C renal, 98.1%. In addition, the growth in the experiment on UO-31 renal is 90.3%; in the experiment on TK-10 renal it was 96.6%; with ACHN renal, 102%; in the experiment with CAKI-1 renal, 92.5%; with A498 renal, 105%; with CCRF-CEM leukemia, 110%. Moreover, in the experiment on MOLT-4 leukemia, the growth was 109%.

On to `C=C(C)[C@@H]1CC[C@]2(CO)CC[C@]3(C)[C@H](CC[C@@H]4[C@@]5(C)CC[C@H](O)C(C)(C)[C@@H]5CC[C@]43C)[C@@H]12`, for which the growth was 89.7% with HCT-15 colon; 46.2% in the experiment on HT29 colon; 3.72% (active) in the experiment on SNB-75 CNS; 48% in the experiment with SNB-19 CNS; 24.9% in the experiment on U251 CNS; 38.7% in the experiment on PC-3 prostate. Besides, the growth in the experiment with SK-MEL-5 melanoma is -60.5% (active); in the experiment on LOX IMVI melanoma it was 32.2%; in the experiment with SK-MEL-2 melanoma it was 82.1%; with EKVX NSCLC, 66.4%; with SN12C renal, 47.5%; with UO-31 renal it was 27.8%. The growth was 51% with TK-10 renal; 18.3% with ACHN renal; 72.6% in the experiment with CAKI-1 renal; 75.7% with CCRF-CEM leukemia; 71.1% with MOLT-4 leukemia.

Consider `CC(=O)OCC1OC(n2cnc3c(=S)nc(N)[nH]c32)C(OC(C)=O)C1OC(C)=O` (stereo not drawn), for which the growth in the experiment with HCT-15 colon was 79.3%; in the experiment on HT29 colon it was 74.6%; with SNB-75 CNS it was 56%; in the experiment on SNB-19 CNS, 99.9%; with U251 CNS it was 93.1%; in the experiment on PC-3 prostate, 104%. Further, the growth in the experiment with SK-MEL-5 melanoma is 99.4%; in the experiment with LOX IMVI melanoma it was 19.7%; in the experiment on SK-MEL-28 melanoma it was 114%; with SK-MEL-2 melanoma, 95.2%; in the experiment on EKVX NSCLC it was 83.9%; with SN12C renal, 97.4%. Moreover, the growth in the experiment on UO-31 renal was 72.6%; in the experiment on TK-10 renal it was 82.4%; with ACHN renal it was 72.1%; in the experiment on A498 renal, 105%; in the experiment on MOLT-4 leukemia, 2.42% (active).

In the case of `CCCNS(=O)(=O)c1ccc(Cl)cc1`, the growth in the experiment on HCT-15 colon was 99.6%; in the experiment with HT29 colon it was 101%; in the experiment on SNB-75 CNS, 93.4%; in the experiment on SNB-19 CNS, 104%; in the experiment on U251 CNS, 99.3%; with PC-3 prostate, 92.9%. For the same compound, the growth is 105% in the experiment on SK-MEL-5 melanoma; 101% in the experiment on LOX IMVI melanoma; 108% with SK-MEL-28 melanoma; 106% in the experiment with SK-MEL-2 melanoma; 91.6% with EKVX NSCLC; 89.9% in the experiment with UO-31 renal. Besides, the growth in the experiment with TK-10 renal was 106%; in the experiment with ACHN renal it was 102%; in the experiment with CAKI-1 renal, 93.8%; in the experiment with A498 renal it was 98.9%; in the experiment on CCRF-CEM leukemia, 100%; in the experiment on MOLT-4 leukemia it was 113%.

For the compound `CCOC(=O)/C(O)=C(\C=N\C(=S)Nc1ccc(Cl)c(Cl)c1)C(=O)OCC`, the growth is 89.3% in the experiment with HCT-15 colon; 92.8% in the experiment with HT29 colon; 82% in the experiment with SNB-75 CNS; 104% in the experiment with SNB-19 CNS; 98.2% in the experiment with U251 CNS; 86.9% in the experiment with PC-3 prostate. In addition, the growth in the experiment on SK-MEL-5 melanoma was 91.7%; with LOX IMVI melanoma, 92.9%; in the experiment on SK-MEL-2 melanoma, 116%; in the experiment with EKVX NSCLC it was 82.8%; in the experiment with SN12C renal, 93.4%; in the experiment on UO-31 renal, 70.9%. Besides, the growth in the experiment with TK-10 renal was 117%; in the experiment with ACHN renal, 96.3%; with CAKI-1 renal it was 89.2%; in the experiment with A498 renal, 101%; in the experiment with CCRF-CEM leukemia it was 97.7%; in the experiment on MOLT-4 leukemia it was 76.5%.
